Assay results: PubChem BioAssay (NCATS)
Values joined by “and” are separate entries in the source; they are usually repeats but may differ in a detail not shown here. Equal values may be shown once. Inconclusive results are not listed. Active and inactive are the calls of the source. Unless noted, calls come from the whole dose curve; as a rule, active = well fitted curve in the direction sought with a large enough effect; inconclusive = small, poorly fitted or top-dose-only effect, or another doubt; inactive = no such curve, though single readings can be large; an effect the other way counts as inactive or inconclusive.

How the values were obtained:
[1] = molecular target: Cytochrome P450 2D6 (Homo sapiens) (UniProt P10635); experiment: Cytochrome P450 family 2 subfamily D member 6 (CYP2D6) small molecule antagonists: luciferase biochemical (cell-free) qHTS assay (AID 1645840; active = well fitted curve in the direction sought with a large enough effect in the repeat runs; an effect the other way counts as inactive or inconclusive; note: nearly all actives have a fitted effect of over 55% in size; note: potency is the fitted concentration of half-maximal effect; for activity change, negative = inhibition: % is set by controls: 0 for no effect and ±100 for the full control effect)
How it was run: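 P450-Glo CYP2D6 system: proluciferin substrate converted by enzyme to luciferin, read by luminescence proportional to activity. Enzyme-substrate mix with compound 10 min at room temperature, then NADPH regeneration 1 h before detection reagent.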

[2] = molecular target: Cytochrome P450 2C9 (Homo sapiens) (UniProt P11712); experiment: Cytochrome P450 family 2 subfamily C member 9 (CYP2C9) small molecule antagonists: luciferase biochemical (cell-free) qHTS assay (AID 1645842; active = well fitted curve in the direction sought with a large enough effect in the repeat runs; an effect the other way counts as inactive or inconclusive; note: nearly all actives have a fitted effect of over 55% in size; note: potency is the fitted concentration of half-maximal effect; for activity change, negative = inhibition: % is set by controls: 0 for no effect and ±100 for the full control effect)
How it was run: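 P450-Glo CYP2C9 system: proluciferin substrate with enzyme in mix containing 0.4% BSA, 10 min at room temperature, then NADPH regeneration solution added and incubated 1 h at 37C. Detection reagent stopped reaction; luminescence read after 20 min as RLU.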

[3] = Primary qHTS for inhibitors of nuclear receptor binding SET domain protein 2 (NSD2) in an isogenic RCH-ACV NSD2 p.E1099K mutant (9B) (AID 1645876); note: nearly all actives have a fitted effect of over 70% in size; note: potency is the fitted concentration of half-maximal effect
[4] = A High-Content qHTS Against Drug Library for the Identification of Small Molecules that Inhibit DYT1 Early Onset Primary Dystonia-Associated Cell Pathology (AID 1645839; calls by dose curve)
How it was run: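 Cells were seeded and left for 24 h, then dosed with compound alongside tetracycline induction of mutant EGFP-TorsinA. They were incubated for 48 h, fixed in 4% paraformaldehyde, permeabilized and imaged for mislocalization (%pathology) and cell count.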

Papain (Carica papaya) = Papain (Carica papaya) (UniProt P00784); experiment: Primary qHTS assay for inhibitors of the protease papain (AID 1645873);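 note: papain turnover of Z-FR-AMC read as the AMC fluorescence gain over 10 min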; note: potency is the fitted concentration of half-maximal effect; for activity change, negative = inhibition: % is set by controls: 0 for no effect and ±100 for the full control effect
[5] = Primary qHTS for inhibitors of nuclear receptor binding SET domain protein 2 (NSD2) in an RCH-ACV wild type WT cells (2C) (AID 1645877); note: nearly all actives have a fitted effect of over 70% in size; note: potency is the fitted concentration of half-maximal effect
[6] = molecular target: Catechol O-methyltransferase (Homo sapiens) (UniProt P21964); experiment: Confirmatory Screen for Target Class Profiling of Small Molecule Inhibitors of Methyltransferases (AID 1745852; calls by dose curve; for activity change, negative = inhibition: % is set by controls: 0 for no effect and ±100 for the full control effect); conditions: MTase-Glo luminescence, SAH detection, recombinant enzyme; measured here: COMT max response; stronger effect = lower value
[7] = molecular target: Guanidinoacetate N-methyltransferase (Homo sapiens) (UniProt Q14353); experiment: as above; conditions: MTase-Glo luminescence, SAH detection, recombinant enzyme; activity change, negative = inhibition: at 57.3 µM (top of the series) unless noted
[8] = molecular target: Nicotinamide N-methyltransferase (Homo sapiens) (UniProt P40261); experiment: as above; conditions: MTase-Glo luminescence, SAH detection, recombinant enzyme; measured here: NNMT max response; stronger effect = lower value
[9] = molecular target: Phenylethanolamine N-methyltransferase (Homo sapiens) (UniProt P11086); experiment: as above; conditions: MTase-Glo luminescence, SAH detection, recombinant enzyme; measured here: PNMT max response; stronger effect = lower value
[10] = molecular target: N-terminal Xaa-Pro-Lys N-methyltransferase 1 (Homo sapiens) (UniProt Q9BV86); experiment: Confirmatory qHTS for Inhibitors of N-terminal methyltransferase 1 (NTMT1): MTaseGlo Assay (AID 1645874); note: nearly all actives have a fitted effect of over 65% in size; note: potency is the fitted concentration of half-maximal effect;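 for activity change, negative = inhibition: luminescence from SAH made as NTMT1 methylates SPKRIA peptide using SAM; 0% = DMSO control and -100% = no-enzyme control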
How it was run: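 Room-temperature NTMT1 reaction, 30 min, with 100 uM SAM and 1 uM SPKRIA substrate; enzyme 125 nM. Read-out: MTase-Glo luminescence, normalized to no-enzyme and DMSO controls.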

[11] = molecular target: Cytochrome P450 3A4 (Homo sapiens) (UniProt P08684); experiment: Cytochrome P450 family 3 subfamily A member 4 (CYP3A4) small molecule antagonists: luciferase qHTS assay (AID 1645841; active = well fitted curve in the direction sought with a large enough effect in the repeat runs; an effect the other way counts as inactive or inconclusive; note: nearly all actives have a fitted effect of over 45% in size)
How it was run: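 P450-Glo CYP3A4 enzyme with proluciferin substrate preincubated 10 min with compound at room temperature, then NADPH regeneration 1 h. Luciferin detection reagent added for 20 min; luminescence recorded. Ketoconazole positive control.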

[12] = molecular target: Rap guanine nucleotide exchange factor 3 (Homo sapiens) (UniProt O95398); experiment: Confirmatory qHTS for antagonist of cAMP-regulated guanine nucleotide exchange factor 3 (EPAC1) (AID 1645880);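 note: plate controls were DMSO only for no effect and full effect of the ATA control for full effect; nearly all actives have a fitted effect of over 55% in size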
How it was run: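 Released BODIPY-GDP fluoresces less than Rap1-bound BODIPY-GDP; the signal is followed at 480/540 nm at 5-min intervals over 30 min, after 5 min at room temperature. Reactions contain 100 nM EPAC1, 250 nM RAP1B-BODIPY-GDP and 50 uM GDP; results are normalized to ATA and DMSO.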

[13] = molecular target: Rap guanine nucleotide exchange factor 3 (Homo sapiens) (UniProt O95398); experiment: Confirmatory qHTS for agonist of cAMP-regulated guanine nucleotide exchange factor 3 (EPAC1) (AID 1645881);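 note: EPAC1 catalysed release of BODIPY-GDP from Rap1B seen as fluorescence loss; 100% = effect of cAMP agonist control; nearly all actives have a fitted effect of over 75% in size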
[14] = molecular target: Rap guanine nucleotide exchange factor 4 (Homo sapiens) (UniProt Q8WZA2); experiment: Confirmatory qHTS for agonist of cAMP-regulated guanine nucleotide exchange factor 4 (EPAC2) (AID 1645884);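 note: nucleotide exchange releases bodipy-GDP from Rap1 and this lowers its fluorescence; % is set by controls: 0 for no effect and ±100 for the full control effect; nearly all actives have a fitted effect of over 65% in size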
[15] = molecular target: Rap guanine nucleotide exchange factor 4 (Homo sapiens) (UniProt Q8WZA2); experiment: Confirmatory qHTS for antagonist of cAMP-regulated guanine nucleotide exchange factor 4 (EPAC2) (AID 1645885); note: potency is the fitted concentration of half-maximal effect; nearly all actives have a fitted effect of over 25% in size

Chain of Cytochrome P450 2D6 (Homo sapiens) (P10635 whole entry, looked up): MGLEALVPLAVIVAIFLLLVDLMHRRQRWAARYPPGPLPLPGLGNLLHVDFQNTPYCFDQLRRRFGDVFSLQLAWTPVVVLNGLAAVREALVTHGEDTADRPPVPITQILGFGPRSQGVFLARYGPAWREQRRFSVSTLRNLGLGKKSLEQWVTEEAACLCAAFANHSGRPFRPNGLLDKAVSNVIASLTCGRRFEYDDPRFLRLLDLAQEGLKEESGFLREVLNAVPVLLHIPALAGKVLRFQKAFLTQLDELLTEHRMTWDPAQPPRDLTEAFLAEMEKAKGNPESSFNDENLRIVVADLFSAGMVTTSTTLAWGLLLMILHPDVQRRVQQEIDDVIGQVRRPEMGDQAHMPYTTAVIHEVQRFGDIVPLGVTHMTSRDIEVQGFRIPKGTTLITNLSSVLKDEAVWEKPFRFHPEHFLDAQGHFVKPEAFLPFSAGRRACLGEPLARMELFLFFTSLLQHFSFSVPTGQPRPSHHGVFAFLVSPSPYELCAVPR
Chain of Rap guanine nucleotide exchange factor 3 (Homo sapiens) (O95398 whole entry, looked up): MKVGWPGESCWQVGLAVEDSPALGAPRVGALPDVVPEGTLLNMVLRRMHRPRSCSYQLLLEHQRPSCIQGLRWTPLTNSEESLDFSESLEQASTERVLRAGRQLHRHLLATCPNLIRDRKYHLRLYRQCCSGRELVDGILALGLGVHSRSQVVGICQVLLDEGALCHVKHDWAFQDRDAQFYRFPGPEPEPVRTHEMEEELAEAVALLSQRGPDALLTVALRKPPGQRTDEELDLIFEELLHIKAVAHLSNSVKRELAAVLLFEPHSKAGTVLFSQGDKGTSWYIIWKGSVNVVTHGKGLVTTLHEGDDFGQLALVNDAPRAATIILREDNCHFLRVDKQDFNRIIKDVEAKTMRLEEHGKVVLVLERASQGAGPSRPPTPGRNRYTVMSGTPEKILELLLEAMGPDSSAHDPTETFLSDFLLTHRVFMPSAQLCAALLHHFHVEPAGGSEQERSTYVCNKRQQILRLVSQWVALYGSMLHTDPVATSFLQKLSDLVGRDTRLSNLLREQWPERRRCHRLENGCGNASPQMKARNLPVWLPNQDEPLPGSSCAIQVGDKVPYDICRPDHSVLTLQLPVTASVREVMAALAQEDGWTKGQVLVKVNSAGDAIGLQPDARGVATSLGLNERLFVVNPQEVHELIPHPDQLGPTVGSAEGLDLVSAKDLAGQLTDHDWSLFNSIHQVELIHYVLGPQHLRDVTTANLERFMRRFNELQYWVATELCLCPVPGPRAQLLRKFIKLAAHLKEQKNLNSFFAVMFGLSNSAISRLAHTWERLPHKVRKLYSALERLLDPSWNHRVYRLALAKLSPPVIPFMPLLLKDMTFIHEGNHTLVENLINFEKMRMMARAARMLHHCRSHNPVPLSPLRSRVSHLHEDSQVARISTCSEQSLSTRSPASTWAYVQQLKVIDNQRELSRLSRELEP
Chain of Cytochrome P450 2C9 (Homo sapiens) (P11712 whole entry, looked up): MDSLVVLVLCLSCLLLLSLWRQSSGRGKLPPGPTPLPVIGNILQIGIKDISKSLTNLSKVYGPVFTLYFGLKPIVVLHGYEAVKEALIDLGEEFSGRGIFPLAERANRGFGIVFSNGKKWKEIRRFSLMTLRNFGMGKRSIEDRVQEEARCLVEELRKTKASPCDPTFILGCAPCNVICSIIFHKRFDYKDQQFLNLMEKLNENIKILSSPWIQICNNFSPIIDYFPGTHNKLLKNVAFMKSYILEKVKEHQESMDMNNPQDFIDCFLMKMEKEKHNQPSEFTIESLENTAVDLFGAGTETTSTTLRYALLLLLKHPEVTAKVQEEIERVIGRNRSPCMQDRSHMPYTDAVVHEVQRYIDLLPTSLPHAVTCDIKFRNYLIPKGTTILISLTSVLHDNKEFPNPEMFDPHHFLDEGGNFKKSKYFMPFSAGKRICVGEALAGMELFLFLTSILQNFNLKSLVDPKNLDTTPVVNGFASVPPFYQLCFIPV
Chain of Phenylethanolamine N-methyltransferase (Homo sapiens) (P11086 whole entry, looked up): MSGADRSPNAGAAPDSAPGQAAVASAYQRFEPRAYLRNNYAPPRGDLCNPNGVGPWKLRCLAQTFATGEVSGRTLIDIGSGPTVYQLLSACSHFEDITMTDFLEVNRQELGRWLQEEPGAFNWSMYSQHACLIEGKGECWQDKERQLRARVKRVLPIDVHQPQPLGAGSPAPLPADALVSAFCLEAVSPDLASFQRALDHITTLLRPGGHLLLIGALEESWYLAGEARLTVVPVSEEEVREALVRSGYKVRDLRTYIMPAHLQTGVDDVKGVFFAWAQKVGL
Chain of Nicotinamide N-methyltransferase (Homo sapiens) (P40261 whole entry, looked up): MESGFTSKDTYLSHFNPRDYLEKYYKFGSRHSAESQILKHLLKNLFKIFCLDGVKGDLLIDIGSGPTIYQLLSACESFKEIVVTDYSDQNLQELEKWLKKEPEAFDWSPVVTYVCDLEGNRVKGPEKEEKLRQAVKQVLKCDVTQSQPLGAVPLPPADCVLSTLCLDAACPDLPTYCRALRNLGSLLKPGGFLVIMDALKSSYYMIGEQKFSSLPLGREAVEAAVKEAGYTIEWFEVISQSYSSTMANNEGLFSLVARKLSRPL
Chain of Catechol O-methyltransferase (Homo sapiens) (P21964 whole entry, looked up): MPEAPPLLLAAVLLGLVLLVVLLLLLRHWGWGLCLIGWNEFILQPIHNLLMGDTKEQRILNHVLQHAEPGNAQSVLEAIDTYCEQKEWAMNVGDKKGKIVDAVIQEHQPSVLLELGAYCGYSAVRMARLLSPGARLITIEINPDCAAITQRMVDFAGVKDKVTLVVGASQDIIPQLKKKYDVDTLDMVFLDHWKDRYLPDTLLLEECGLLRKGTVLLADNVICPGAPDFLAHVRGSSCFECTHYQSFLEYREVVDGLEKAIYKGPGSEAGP
Chain of Rap guanine nucleotide exchange factor 4 (Homo sapiens) (Q8WZA2 whole entry, looked up): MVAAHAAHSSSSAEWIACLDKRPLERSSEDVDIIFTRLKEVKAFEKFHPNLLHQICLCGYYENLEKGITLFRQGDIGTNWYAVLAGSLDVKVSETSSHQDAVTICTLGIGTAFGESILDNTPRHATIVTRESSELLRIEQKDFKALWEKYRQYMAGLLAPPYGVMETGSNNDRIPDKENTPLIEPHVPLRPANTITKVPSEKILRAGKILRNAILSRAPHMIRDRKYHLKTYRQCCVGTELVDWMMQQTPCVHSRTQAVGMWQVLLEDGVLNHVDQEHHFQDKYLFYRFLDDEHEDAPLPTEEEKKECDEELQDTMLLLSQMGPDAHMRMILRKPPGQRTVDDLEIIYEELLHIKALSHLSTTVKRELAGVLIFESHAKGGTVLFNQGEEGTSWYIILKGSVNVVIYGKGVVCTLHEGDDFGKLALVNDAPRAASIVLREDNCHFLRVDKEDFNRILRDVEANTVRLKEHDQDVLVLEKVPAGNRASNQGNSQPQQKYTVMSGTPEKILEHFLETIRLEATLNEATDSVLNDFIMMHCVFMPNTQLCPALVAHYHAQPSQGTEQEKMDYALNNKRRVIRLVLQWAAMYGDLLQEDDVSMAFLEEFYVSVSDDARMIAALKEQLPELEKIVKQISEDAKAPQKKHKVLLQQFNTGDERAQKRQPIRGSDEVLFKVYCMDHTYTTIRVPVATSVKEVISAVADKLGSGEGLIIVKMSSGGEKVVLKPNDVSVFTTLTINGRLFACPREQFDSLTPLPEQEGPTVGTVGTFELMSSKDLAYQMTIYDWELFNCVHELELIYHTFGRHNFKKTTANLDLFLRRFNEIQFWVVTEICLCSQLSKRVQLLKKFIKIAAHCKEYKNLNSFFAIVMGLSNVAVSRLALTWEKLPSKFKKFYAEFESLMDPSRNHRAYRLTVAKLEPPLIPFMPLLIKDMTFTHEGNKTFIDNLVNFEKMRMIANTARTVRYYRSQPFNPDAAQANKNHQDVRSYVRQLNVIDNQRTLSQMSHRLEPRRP
Chain of Papain (Carica papaya) (P00784 whole entry, looked up, the tested form may be a part): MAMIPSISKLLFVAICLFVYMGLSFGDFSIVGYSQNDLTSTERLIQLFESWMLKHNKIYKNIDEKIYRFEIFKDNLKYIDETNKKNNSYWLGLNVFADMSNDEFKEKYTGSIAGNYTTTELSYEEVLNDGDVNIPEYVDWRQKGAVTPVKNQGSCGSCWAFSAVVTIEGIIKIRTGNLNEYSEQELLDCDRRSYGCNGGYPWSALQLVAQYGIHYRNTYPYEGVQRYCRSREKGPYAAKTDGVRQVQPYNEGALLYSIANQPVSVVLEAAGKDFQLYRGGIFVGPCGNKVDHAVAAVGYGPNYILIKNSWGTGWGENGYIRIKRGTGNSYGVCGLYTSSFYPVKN
Chain of N-terminal Xaa-Pro-Lys N-methyltransferase 1 (Homo sapiens) (Q9BV86 whole entry, looked up): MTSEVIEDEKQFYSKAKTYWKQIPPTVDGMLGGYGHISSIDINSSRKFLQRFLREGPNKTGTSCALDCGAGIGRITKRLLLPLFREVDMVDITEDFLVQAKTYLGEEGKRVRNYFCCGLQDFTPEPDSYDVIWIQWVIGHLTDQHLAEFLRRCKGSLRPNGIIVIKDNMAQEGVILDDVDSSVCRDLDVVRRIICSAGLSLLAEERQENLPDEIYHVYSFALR
Chain of Cytochrome P450 3A4 (Homo sapiens) (P08684 whole entry, looked up): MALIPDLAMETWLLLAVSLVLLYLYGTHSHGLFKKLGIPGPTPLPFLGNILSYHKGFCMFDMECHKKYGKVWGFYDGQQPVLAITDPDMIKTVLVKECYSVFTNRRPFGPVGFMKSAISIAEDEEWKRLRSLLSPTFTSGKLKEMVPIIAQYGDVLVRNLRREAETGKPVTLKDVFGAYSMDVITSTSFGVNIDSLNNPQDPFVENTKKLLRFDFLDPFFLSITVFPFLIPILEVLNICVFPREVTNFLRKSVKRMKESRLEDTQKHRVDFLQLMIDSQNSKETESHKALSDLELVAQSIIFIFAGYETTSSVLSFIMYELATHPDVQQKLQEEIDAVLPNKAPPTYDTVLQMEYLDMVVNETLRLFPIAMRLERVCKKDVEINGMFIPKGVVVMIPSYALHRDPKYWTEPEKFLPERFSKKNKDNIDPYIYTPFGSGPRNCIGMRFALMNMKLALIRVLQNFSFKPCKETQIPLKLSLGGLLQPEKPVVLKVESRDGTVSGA

## CCC(C)n1ncn(-c2ccc(N3CCN(c4ccc(OC[C@H]5CO[C@](Cn6cncn6)(c6ccc(Cl)cc6Cl)O5)cc4)CC3)cc2)c1=O (stereo partly specified)
[1]
  Potency: inactive
[2]
  Potency: 11 µM (active)
[3]
  Potency: 0.502 µM (active)

## CCCCNc1cc(C(=O)O)cc(S(N)(=O)=O)c1Oc1ccccc1
[4]
  Potency: inactive
Papain (Carica papaya)
  Potency: 20 µM (active)
[3]
  Potency: inactive
[5]
  Potency: inactive

## CC(C)OC(=O)C1=CN(C(=O)c2ccc(F)c(F)c2)CC(C)(C)c2c1[nH]c1ccccc21
[1]
  Potency: inactive
[3]
  Potency: inactive
[5]
  Potency: inactive

## COc1cccc2cc(-c3nc(C4CCC(C(=O)O)CC4)n4ncnc(N)c34)[nH]c12 (stereo unspecified)
[1]
  Potency: inactive
[2]
  Potency: inactive
[3]
  Potency: 5.9 µM (active) and 731 nM (active)
[5]
  Potency: 4.68 µM (active) and 820 nM (active)

## S=C(NCc1ccc2c(c1)OCO2)N1CCN(c2ncnc3c2oc2ccccc23)CC1
[1]
  Potency: 4.77 µM (active)
[2]
  Potency: 2.13 µM (active)
[3]
  Potency: 13.2 µM (active)
[5]
  Potency: 8.17 µM (active)

## COc1ccc(CCN2CCN(CCCc3ccccc3)CC2)cc1OC
[1]
  Potency: 8.49 µM (active)
[2]
  Potency: inactive
[3]
  Potency: inactive
[5]
  Potency: inactive

## COc1ccc([C@@H]2CC(=O)c3c(O)cc(O[C@@H]4O[C@H](CO[C@@H]5O[C@@H](C)[C@H](O)[C@@H](O)[C@@H]5O)[C@@H](O)[C@H](O)[C@@H]4O)cc3O2)cc1O
[1]
  Potency: inactive
[2]
  Potency: inactive

## NCCCC(N)(C(=O)O)C(F)F (stereo unspecified)
[4]
  Potency: inactive
Papain (Carica papaya)
  Potency: inactive
[3]
  Potency: inactive
[5]
  Potency: inactive

## CCc1cncnc1N1CCN(Cc2nc3ccc(C(F)(F)F)cc3[nH]2)CC1
[1]
  Potency: 0.107 µM (active)
[2]
  Potency: 0.477 µM (active)
Papain (Carica papaya)
  Potency: inactive
[6]
  activity: 1.23%
[7]
  activity change, negative = inhibition: 5.86%
[8]
  activity: -37.3%
[9]
  activity: -14.9%

## CCN(CC)CCCC(C)Nc1ccnc2cc(Cl)ccc12 (stereo unspecified)
[4]
  Potency: inactive
[3]
  Potency: inactive
[5]
  Potency: inactive
[6]
  activity: -0.478%
[7]
  activity change, negative = inhibition: 2.04% [at 9.47 µM]
[8]
  activity: 3.54%
[9]
  activity: 0.752%

## O=c1[nH]c(-c2ccc(C(F)(F)F)cc2)nc2c1CSCC2
[1]
  Potency: inactive
[2]
  Potency: 19 µM (active)
[3]
  Potency: inactive
[5]
  Potency: inactive

## Cc1ccc(NC(=O)c2cccc(C(C)(C)C#N)c2)cc1Nc1ccc2ncn(C)c(=O)c2c1
[1]
  Potency: 12 µM (active)
[2]
  Potency: 8.49 µM (active)
[3]
  Potency: 10.5 µM (active)
[5]
  Potency: 13.2 µM (active)

## OC[C@H](Cc1ccccc1)Nc1nc(Oc2ccc3c(c2)CCC3)nc2c1ncn2Cc1ccc(-c2ccccc2)cc1
[1]
  Potency: inactive
[6]
  activity: -10.9%
[7]
  activity change, negative = inhibition: -8.58%
[8]
  activity: -17.3%
[9]
  activity: -16%

## Cc1ccc2c(c1)C(=O)[C@@]1(O)CCN(c3ccccc3)C1=N2
[1]
  Potency: inactive

## Clc1ccc(Nc2nnc(Cc3ccncc3)c3ccccc23)cc1
[1]
  Potency: 0.0174 µM (active)
[2]
  Potency: 0.049 µM (active)
[10]
  Potency: inactive
[3]
  Potency: 15 µM (active) and 9.34 µM (active)
[5]
  Potency: 13.3 µM (active) and 8.33 µM (active)

## C/C(=C\C(=O)Nc1ccccc1C(=O)O)c1ccc2ccccc2c1
[1]
  Potency: inactive
[3]
  Potency: 20.9 µM (active)

## Cc1cn[nH]c1
[4]
  Potency: inactive
Papain (Carica papaya)
  Potency: inactive
[3]
  Potency: inactive
[5]
  Potency: inactive

## CS(=O)(=O)c1cccc(CNc2nc(Nc3ccc4c(c3)CCC(=O)N4)ncc2C(F)(F)F)c1
[1]
  Potency: inactive
[2]
  Potency: 0.169 µM (active)
Papain (Carica papaya)
  Potency: inactive
[3]
  Potency: 3.32 µM (active)
[5]
  Potency: 3.32 µM (active)
[6]
  activity: -9.69% and -3.27%
[7]
  activity change, negative = inhibition: -3.15% and 1.66%
[8]
  activity: -47.6% and -27.3%
[9]
  activity: -7.63% and -9.92%

## N=c1nc(N2CCCCC2)cc(N)n1O
[1]
  Potency: 7.76 µM (active)
[11]
  Potency: inactive
[2]
  Potency: inactive
Papain (Carica papaya)
  Potency: inactive
[3]
  Potency: inactive
[5]
  Potency: inactive

## Nc1nc2ccc(OC(F)(F)F)cc2s1
[4]
  Potency: inactive
[3]
  Potency: 23.5 µM (active)
[5]
  Potency: 20.9 µM (active)
[12]
  Potency: inactive
[13]
  outcome: inactive
[14]
  outcome: inactive

## CS(=O)(=O)Oc1ccc2c(NC(N)=O)c(C(=O)c3ccc(Cl)cc3Cl)oc2c1
[3]
  Potency: inactive
[5]
  Potency: inactive

## Cc1cc(Nc2nc(N[C@@H](C)c3ncc(F)cn3)ncc2Cl)n[nH]1
[3]
  Potency: 2.05 µM (active) and 2.95 µM (active)
[5]
  Potency: 2.05 µM (active) and 3.72 µM (active)

## CCC(C)N(C)C(=O)c1cc2ccccc2c(-c2ccccc2Cl)n1 (stereo unspecified)
Papain (Carica papaya)
  Potency: inactive

## COc1ccc(-c2oc3cc(OC)ccc3c2C(=O)c2ccc(C#N)cc2)cc1
[2]
  Potency: 7.56 µM (active)

## CS(=O)(=O)c1ccc(C(=O)Nc2ccc(Cl)c(-c3ccccn3)c2)c(Cl)c1
[3]
  Potency: inactive
[5]
  Potency: inactive

## CN1CCN(CCCN2c3ccccc3Sc3ccc(C(F)(F)F)cc32)CC1
Papain (Carica papaya)
  Potency: inactive
[3]
  Potency: 18.8 µM (active) and 16.6 µM (active)
[5]
  Potency: 23.7 µM (active) and 16.6 µM (active)
[13]
  outcome: inactive
[14]
  outcome: inactive
[15]
  Potency: 24.8 µM (active) and 44.1 µM (active)

## CCN(CC)CCCC(C)Nc1nc(C)cc(Nc2ccc3nc(C)cc(N)c3c2)n1 (stereo unspecified)
[2]
  Potency: inactive

## COc1cc2c(cc1OC)CN(CCc1ccc(NC(=O)c3cccc4c(=O)c5cccc(OC)c5[nH]c34)cc1)CC2
[2]
  Potency: 3.01 µM (active)
[10]
  Potency: 35.5 µM (active)
[3]
  Potency: inactive
[5]
  Potency: inactive
[6]
  activity: -13%
[7]
  activity change, negative = inhibition: -0.294%
[8]
  activity: -75.2%
[9]
  activity: -10.7%
